Screens (PubChem BioAssay)
Sampled rows, rich in hits. Any-hit rate of the full collection: about 10%.
HP1b binding inh: inhibitors of HP1-beta chromodomain binding to methylated histone tails. AlphaScreen HP1-beta / biotin-H3K9me3 peptide binding. Potency, µM (titrated, usually from 114 µM), for the others: top-dose activity change, negative = inhibition, most hits filed as inhibitors. actives 0.56% (n = 390,000). AID 540317; also: potency is read from the fitted curve at half-maximal effect; nearly all actives have a fitted effect of over 70% in size
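Compound inhibition of the preformed complex between 50 nM HP1-beta and 50 nM biotinylated H3K9me3 peptide was read by AlphaScreen. Buffer was PBS pH 7.4 with 0.01% Tween-20. Incubations ran 30 min at room temperature, with 10 ug/mL donor/acceptor beads.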
BAZ2B block: BAZ2B (human) inhibition; Q9UIF8; AlphaScreen BAZ2B-H3K14Ac peptide displacement; Potency, µM (doses to about 114 µM), for inactives: top-dose activity change, negative = inhibition, actives largely listed as inhibitors; actives 4.4% (n = 360,000); AID 504333; also: potency is read from the fitted curve at half-maximal effect; % is scaled to controls: 0 for no effect and ±100 for the full control effect; nearly all actives have a fitted effect of over 60% in size
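Inhibition is scored as reduced AlphaScreen emission. The BAZ2B/b-H3(5-23)K14Ac complex (50 nM each) in PBS pH 7.4, 0.01% Tween-20 meets compound (up to 110 uM) for 30 min at RT before bead addition.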
G9a inh: blocks human histone lysine methyltransferase G9a; AID 504332; actives 8.8% (n = 350,000); Q96KQ7; Potency, µM (titrated, usually from 102 µM), without a hit: at the top dose activity, negative = inhibition, most hits filed as inhibitors; G9a H3K9 monomethylation, AlphaScreen, 2 h; also: potency is read from the fitted curve at half-maximal effect; % is scaled to controls: 0 for no effect and ±100 for the full control effect; nearly all actives have a fitted effect of over 75% in size
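Chemiluminescent proximity detection of H3K9 monomethylation, read after 10 min bead incubation in the dark. Reaction: 20 nM G9a, 500 nM biotin-H3K9 peptide, 20 uM SAM cofactor, 2 h, room temperature, following 15 min enzyme-compound preincubation.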
Six1-Eya2 inh: Six1/Eya2 interaction inhibition; Q15475+O00167; AlphaScreen GST-Six1/His-Eya2 binding, biochemical; hits give low values; activity change, % (concentration not given with the values); actives 0.56% (n = 360,000); in the data active = activity change below about -65%; inconclusive = mostly about -30% to -63%; also: % is scaled to controls: 0 for no effect and ±100 for the full control effect
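Compounds are tested against tagged Six1 and Eya2 proteins bridged by glutathione donor and nickel acceptor beads; after a one-hour incubation at 37 °C without light, AlphaScreen emission is recorded.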
CtBP-E1A inh: CtBP/E1A binding inhibition | actives 0.49% (n = 340,000) | AlphaScreen GST-E1A/His-CtBP binding, 1536-well; hits give low values | activity change, % (test concentration not listed); in the data active = activity change below about -65%; inconclusive = mostly about -30% to -63%; also: % is scaled to controls: 0 for no effect and ±100 for the full control effect
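GST-E1A and His-tagged CtBP (125 nM each as 5X stock) were preincubated with pin-transferred compound for 2 h at 37 °C in the dark, then glutathione donor and nickel acceptor beads were added for 1 h before AlphaScreen reading.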
JMJD2A Tudor: JMJD2A Tudor domain (human) inhibition | AlphaScreen JMJD2A-Tudor / H3K4me3 peptide binding | Potency, µM (top dose mostly 114 µM), for inactives: top-dose activity change, negative = inhibition, actives largely listed as inhibitors | actives 4.4% (n = 390,000) | AID 504339; also: potency is read from the fitted curve at half-maximal effect; % is scaled to controls: 0 for no effect and ±100 for the full control effect; nearly all actives have a fitted effect of over 50% in size
* marks the source's active call; other numbers are inactive results; ? = inconclusive; / = not tested or not shown; [ ] = remark or other dose. Unless noted, calls follow the shape of the dose curve; as a rule, active = well fitted inhibition curve with a large enough effect; inconclusive = small, poorly fitted or top-dose-only effect; inactive = no such curve, though single readings can be large or run the other way.

SMILES	HP1b binding inh	BAZ2B block	G9a inh	Six1-Eya2 inh	CtBP-E1A inh	JMJD2A Tudor
COc1ccc2nc(SCC(=O)c3c(C)[nH]c4ccccc34)nc(C)c2c1	12%	?	-38%[59 µM]	/	/	-13%
O=C(O)CC(C(=O)OCC1CCCO1)N1CCOCC1 (centres undefined)	0%	-21%	-47%	3	-2	-15%
Cc1ccc2c(c1)C(c1ccc(F)cc1)N(C(=O)c1cccc(C(F)(F)F)c1)CC(=O)N2 (centres undefined)	38%	-4%	-5%[59 µM]	/	/	-29%
COc1cccc(C2=CC(c3ccc(N(C)C)cc3)n3nnnc3N2)c1 (centres undefined)	45%	-34%	?	-12	-2	-6%
O=C(Nc1nnc(-c2ccccc2)s1)c1ccc(Cl)c(S(=O)(=O)N2CCOCC2)c1	/	9%	-28%	/	/	/
O=C1CN(C(=O)CNCc2ccc(Cl)cc2)c2ccccc2N1	?	71µM*	25µM*	7	-9	10µM*
Cc1c(CN(C)C(=O)c2cc(-c3ccccc3)nc3ccc(Br)cc23)cnn1C	34%	1%[57.1 µM]	-2%[59 µM]	/	/	-8%
Cc1ccc(NC(=O)CCCN2C(=S)NC(C)(C)CC2C)cc1 (centres undefined)	11%	-20%	-4%	-13	-17	-17%
COCCCNC(CC(=O)Nc1ccc(OC)cc1OC)C(=O)O (centres undefined)	-19%	-8%	?	0	6	10µM*
Brc1cccc(CNc2nc3ccccc3n2CCN2CCCCC2)c1	16%	-30%	?	-15	-12	-33%
Cn1c(SCc2cccc(F)c2)nnc1-c1ccccn1	19%	71µM*	1%[59 µM]	-2	-5	79µM*
Cc1ccc(NC(=O)c2cc(S(=O)(=O)N3CCC(C)CC3)cn2C)cc1Cl	28%[57 µM]	5%	0%[59 µM]	/	/	-3%
COc1ccc(-n2c(=O)c3c4c(sc3n(Cc3cc(C)ccc3C)c2=O)CN(C(C)=O)CC4)c(OC)c1	10%	?	-28%[59 µM]	/	/	?
O=C(CN1CCN(C2CCCCC2)CC1)c1ccc2cc[nH]c2c1	21%	-26%	28µM*	0	0	-35%
CCN(CC)c1ccc(-c2nnc(SCC(=O)Nc3ccccc3C#N)n2-c2ccccc2)cc1	19%	-29%	10µM*	-28	-14	-30%
O=C(NC(=S)N1CCCCC1c1cccnc1)c1ccc(Br)cc1 (centres undefined)	35%	-4%[57.1 µM]	22µM*	12	/	0%
COc1ccc(NC(=O)CN2C(=O)S/C(=C/c3cccn3-c3ccc(C(=O)O)cc3)C2=O)cc1	/	18µM*	22µM*	/	/	/
CN(C)c1ccc(C(CNC(=O)c2ccccc2Cl)N2CCc3ccccc32)cc1 (centres undefined)	?	13µM*	14µM*	/	/	18µM*
C/C=C/c1ccc(OCCCNC2CCCC2)c(OC)c1	?	?	?	12	21	7.9µM*
O=C(NCc1ccco1)c1csc(Nc2ccccc2Cl)n1	1%	?	32µM*	-23	?	-35%
O=C(CNCc1ccc(F)cc1)Nc1ccc(C(=O)N2CCCCC2)cc1	?	32µM*	10µM*	5	4	1.1µM*
O=C(NCCCn1ccnc1)Nc1ccc(Cl)cc1	2%	-35%	1%	-3	-4	-22%
COc1ccc(OC)c(CN2CCC(C(=O)N3CCN(c4ccccc4F)CC3)CC2)c1	?	?	10µM*	2	-6	1.4µM*
O=C(CC1(O)C(=O)N(CCc2ccccc2)c2ccc(Br)cc21)c1ccc(F)cc1 (centres undefined)	8%	-3%	-27%[59 µM]	/	/	-29%
O=[N+]([O-])c1ccc2nc(-c3ccccc3)[nH]c2c1	-5%	-3%	20%[59 µM]	-10	-10	-26%
SMILES	HP1b binding inh	BAZ2B block	G9a inh	Six1-Eya2 inh	CtBP-E1A inh	JMJD2A Tudor
COc1ccccc1CNC(=O)c1ccc(-c2ccccc2Cl)o1	66%	?	28µM*	-14	/	-3%
O=C1c2cccc3c(N4CCOCC4)c([N+](=O)[O-])cc(c23)C(=O)N1c1cccc2ccccc12	-12%	?	11µM*	-15	-2	?
Cc1ccc(NC(=O)CN2C(=O)N/C(=C/c3cccn3-c3ccc(C(=O)O)cc3)C2=O)cc1	2.8µM*	4µM*	8.9µM*	-74*	12	3.2µM*
O=C(CCN1CCCCC1)Nc1cccc(Br)c1	32%	6%	/	4	-9	-4%
CCCNC(=O)C(=O)NCC(c1ccc2c(c1)OCO2)N1CCOCC1 (centres undefined)	23%	0%	10%[59 µM]	/	/	-29%
Cc1cccc(C(=O)n2nc(-c3cccnc3)nc2NCc2ccc(F)cc2)c1	25%	3%	9%[59 µM]	/	/	-10%
Cc1cc(C)c(Cn2c(C)c(CNCc3ccccc3C)c(C(=O)O)c2C)c(C)c1	12%	-39%	-19%[59 µM]	/	/	?
O=C(CSc1nnc(Nc2ccccc2F)s1)Nc1cccc(S(=O)(=O)N2CCCCC2)c1	7%	-10%	3.2µM*	-22	-9	?
N#C/C(=C\c1ccc(-c2ccc(Br)cc2)o1)C(=O)Nc1ccccc1O	10%	-1%	-24%[59 µM]	/	/	-17%
Cc1ccc(-c2csc3n[nH]c(=S)n23)cc1	?	28µM*	1.4µM*	5	0	1.1µM*
CCOC(=O)c1c(NC(=O)CCCC(=O)O)sc2c1CCC2	-16%	-22%	20%[12.7 µM]	-2	0	-15%
CCOC(=O)c1c(-c2cccc3ccccc23)csc1NC(=O)C1C2CCC(O2)C1C(=O)O (centres undefined)	26%	-22%	1%[59 µM]	-5	4	-7%
CCN(c1ccc(NC(=O)COC(=O)c2ccc(C)c(S(=O)(=O)N3CCOCC3)c2)cc1)C(C)C	?	?	4.5µM*	-28	-28	22µM*
